Measured values: ChEMBL document CHEMBL4513216, “Probing the Open Global Health Chemical Diversity Library for Multistage-Active Starting Points for Next-Generation Antimalarials” (ACS Infect Dis, 2020)
In all, about 65,000 compounds went through this assay and about 2,100 (3.2%) showed an effect of 50% or more. The median lay at about -52%. The entries come from a sample that favours strong results as a whole.

Test system: Plasmodium falciparum
Assay: Screen against P. falciparum Asexual Blood Stage (ABS), at 5uM
Type: functional, Dd2
Conditions: tested at 5 uM

**Q.** For `CNC(=O)c1nc(CN2CCOC(C(F)(F)F)C2)no1` (configuration not stated), which INHIBITION is on record?
**A.** -43.7%

**Q.** For `Cc1ccnc(NC(=O)CCc2cnn(C)c2C)c1`, which INHIBITION is on record?
**A.** -26.3%

**Q.** Which INHIBITION does the source give for `CN(C)CC1(O)CCN(C(=O)Cc2ccc3c(c2)CCC3)C1` (configuration not stated) here?
**A.** -116%

**Q.** How did the INHIBITION turn out when `CCc1ccc(CN2CCCCC2c2n[nH]cc2-c2cc(C)no2)cc1` (configuration not stated) was run?
**A.** 33.5%

**Q.** For `Cn1cnc2c1C(COCC1CC1)CN(Cc1ccc3c(c1)OCO3)C2` (configuration not stated), which INHIBITION is on record?
**A.** 41.1%

**Q.** `CNC(=O)c1cnc(C=Cc2cc(OC)c(O)c(OC)c2)s1` was tested. Which INHIBITION did it give?
**A.** -64.8%

**Q.** How did the INHIBITION turn out when `COCC(=O)N1CCCC(c2cc(C(F)F)n3ncnc3n2)C1` (configuration not stated) was run?
**A.** 10.4%

**Q.** How did the INHIBITION turn out when `Cn1ncc2c1CCCC2NCc1cccc2c1OCCCO2` (configuration not stated) was run?
**A.** -48.9%

**Q.** `Cc1cc(CN(C)C(=O)Nc2ccccc2C)no1` was tested. Which INHIBITION did it give?
**A.** -85.5%

**Q.** `CC(O)(CN1CCC(O)CC1)c1cccc(C(F)(F)F)c1` (configuration not stated) was tested. Which INHIBITION did it give?
**A.** 58%

**Q.** `CCc1noc(C2CCCCN2C(=O)c2cc(C)oc2C)n1` (configuration not stated) was tested. Which INHIBITION did it give?
**A.** -14.9%

**Q.** For `Cc1cc(CN2CCC3(CC2)CC(Nc2ncccn2)CO3)nn1C` (configuration not stated), which INHIBITION is on record?
**A.** -8.44%

**Q.** With `Cc1cccn2cc(CN3CCCC(c4noc(C5CC5)n4)C3)nc12` (configuration not stated) as the compound, how does the INHIBITION read?
**A.** 54.6%

**Q.** Which INHIBITION does the source give for `c1ccc(SCCN2CCCC(Cn3ccnc3)C2)cc1` (configuration not stated) here?
**A.** -1.54%

**Q.** For `CN1CCCC1CNC(=O)CCCOCc1ccccc1` (configuration not stated), which INHIBITION is on record?
**A.** -46.6%

**Q.** Which INHIBITION does the source give for `O=C(NCc1cnn2cccnc12)c1cccc(CC2CCNCC2)c1` here?
**A.** 66.1%

**Q.** `Cc1ccc2c(c1)C(NCc1ccccn1)CC2` (configuration not stated) was tested. Which INHIBITION did it give?
**A.** 37.5%

**Q.** How did the INHIBITION turn out when `Cn1ccnc1CN1CCN(CC2CC2)[C@@H]2CS(=O)(=O)C[C@@H]21` was run?
**A.** -222%

**Q.** How did the INHIBITION turn out when `CCc1nnsc1C(=O)NCc1nnc2n1CCC2` was run?
**A.** -217%

**Q.** Which INHIBITION does the source give for `O=C(c1occc1CN1C(=O)Cc2ccccc21)N1CCCCCC1` here?
**A.** 3.14%

**Q.** How did the INHIBITION turn out when `O=S(=O)(NCc1ccccc1)N1CCCN(c2ccncc2)CC1` was run?
**A.** -0.943%

**Q.** With `Cn1nccc1C(=O)N1CCCN(CCCc2ccccc2)CC1` as the compound, how does the INHIBITION read?
**A.** -14.1%

**Q.** With `CC(C)CNc1cc(-c2c[nH]nc2C2CCN(C(=O)C3CC3)C2)ccn1` (configuration not stated) as the compound, how does the INHIBITION read?
**A.** 84.6%

**Q.** Which INHIBITION does the source give for `CCC(c1ccc(F)cc1F)N1CCN(CCO)CC1` (configuration not stated) here?
**A.** 34.1%

**Q.** `c1ccc(Cn2ccnc2CNC2CCCOc3ccccc32)cc1` (configuration not stated) was tested. Which INHIBITION did it give?
**A.** 42.5%

**Q.** Which INHIBITION does the source give for `O=C(CCCOc1cccc(F)c1)N1CCCC(n2cccn2)C1` (configuration not stated) here?
**A.** -31.5%

**Q.** For `CCc1nnc(CN2CCC(N3CCN(CC)C3=O)CC2)o1`, which INHIBITION is on record?
**A.** -39.7%

**Q.** For `N#Cc1cc(C#N)c(SCC(=O)NCc2ccc(F)cc2)nc1N`, which INHIBITION is on record?
**A.** -74.4%

**Q.** Which INHIBITION does the source give for `CCCc1nc(C[S+]([O-])Cc2cn3cccc(C)c3n2)no1` (configuration not stated) here?
**A.** -22%

**Q.** How did the INHIBITION turn out when `CN1CCCn2c(nc(CNS(=O)(=O)C3CC3)cc2=O)C1` was run?
**A.** -41.3%

**Q.** `COCCCn1ccc(NC(=O)NCCCn2ccnc2)n1` was tested. Which INHIBITION did it give?
**A.** -58.9%

**Q.** `O=C(c1cscn1)N1CCc2c(COCC3CC3)cncc2C1` was tested. Which INHIBITION did it give?
**A.** -54.8%

**Q.** How did the INHIBITION turn out when `COc1ccc(-c2cn3c(n2)CO[C@@H](CNCc2nccn2C)C3)cc1` was run?
**A.** 21.3%

**Q.** Which INHIBITION does the source give for `CCN(C(=O)CN1CCn2c(nnc2C2CC2)C1)C1=CCCCC1` here?
**A.** -67.6%

**Q.** Which INHIBITION does the source give for `COC1CCN(C(=O)CCn2cccn2)CC1` here?
**A.** 53.1%

**Q.** `Clc1cccc(N2CCC(NCc3ncc[nH]3)C2)c1` (configuration not stated) was tested. Which INHIBITION did it give?
**A.** 66.6%

**Q.** How did the INHIBITION turn out when `Cc1ccc(CC(=O)N2CCC(Nc3ccc(C)nn3)CC2)cn1` was run?
**A.** 18.7%

**Q.** `CS(=O)(=O)N1CC2(CCN(CC3CCCCC3)CC2)Cc2ccccc21` was tested. Which INHIBITION did it give?
**A.** 63.8%

**Q.** With `Cc1ccc(CCN2CCCC23Cc2ccccc2CNC3=O)cc1` (configuration not stated) as the compound, how does the INHIBITION read?
**A.** -15.1%

**Q.** How did the INHIBITION turn out when `CC(NC(=O)NCCCN(C)S(C)(=O)=O)c1ccc(F)cc1` (configuration not stated) was run?
**A.** -109%

**Q.** For `CC(C)NCc1cccnc1N1CCN(c2ccccn2)CC1`, which INHIBITION is on record?
**A.** 3.69%

**Q.** How did the INHIBITION turn out when `c1cncc(-c2nccc(CN3CCCC3)n2)c1` was run?
**A.** -151%

**Q.** `COc1cn(CC(N)=O)c(CSc2nccc(C)n2)cc1=O` was tested. Which INHIBITION did it give?
**A.** -34.1%

**Q.** With `CC(Cn1ccnc1)NC(=O)N1CCN(Cc2ccsc2)CC1` (configuration not stated) as the compound, how does the INHIBITION read?
**A.** 58.4%

**Q.** With `NC1CCCc2c1cnn2-c1cc(F)cc(F)c1` (configuration not stated) as the compound, how does the INHIBITION read?
**A.** 53.6%

**Q.** How did the INHIBITION turn out when `Fc1cccc(F)c1Cn1c(C2CCCNC2)cc2cccnc21` (configuration not stated) was run?
**A.** 66.1%

**Q.** `Cn1ccc2c(NC(=O)Cn3ncc4c(c3=O)CCCC4)cccc21` was tested. Which INHIBITION did it give?
**A.** -90.4%

**Q.** Which INHIBITION does the source give for `COCCC1COC2(CCN(C(=O)c3ccsc3)CC2)C1` (configuration not stated) here?
**A.** -101%

**Q.** For `N[C@H]1CN(Cc2cnc(N3CCCC3)nc2)C[C@@H]1C1CC1`, which INHIBITION is on record?
**A.** -9%

**Q.** For `OC1(CN2CCCC2)CCCN(Cc2c[nH]c(CC3CCCC3)n2)C1` (configuration not stated), which INHIBITION is on record?
**A.** 37.2%

**Q.** `Cc1c[nH]nc1C1CCCN1Cc1ncc[nH]1` (configuration not stated) was tested. Which INHIBITION did it give?
**A.** 34.9%

**Q.** Which INHIBITION does the source give for `CC(C)(N)C(=O)N1CCC(c2nccnc2Oc2ccccc2F)CC1` here?
**A.** -4.82%

**Q.** With `Cn1cc(CN2CCCC(c3nccnc3-c3cccc(F)c3)C2)cn1` (configuration not stated) as the compound, how does the INHIBITION read?
**A.** -45.2%

**Q.** Which INHIBITION does the source give for `CCn1nnc2c1C(COCCN(C)C)CN(Cc1ccco1)C2` (configuration not stated) here?
**A.** -67.6%

**Q.** For `Cc1nn(CCO)c(C)c1CNC1CCCCc2ccccc21` (configuration not stated), which INHIBITION is on record?
**A.** -4.05%

**Q.** Which INHIBITION does the source give for `CCN(CC)c1ccc(C2c3c(n[nH]c3C)N=C3COC(=O)C32)cc1` (configuration not stated) here?
**A.** -48.4%

**Q.** How did the INHIBITION turn out when `Cn1nc(C(=O)NCc2ccc(Cl)cc2)c2c1CCS(=O)(=O)C2` was run?
**A.** -79%

**Q.** With `Cn1ccc(C(=O)NC2CCC23CCN(Cc2ccc(F)cc2)CC3)c1` (configuration not stated) as the compound, how does the INHIBITION read?
**A.** 39.9%

**Q.** With `O=c1[nH]c(N2CCN(C3CC3)CC2)nc2c1cnn2-c1ccccc1` as the compound, how does the INHIBITION read?
**A.** 50.1%

**Q.** Which INHIBITION does the source give for `CCS(=O)(=O)N1CCC2(CCCN(Cc3ccc(F)c(F)c3)C2=O)C1` (configuration not stated) here?
**A.** -68%

**Q.** How did the INHIBITION turn out when `CS(=O)(=O)NC[C@H]1Cn2c(-c3ccc(Cl)cc3)cnc2CO1` was run?
**A.** 57.1%

**Q.** With `Cn1cc(CNCCc2nccs2)c(-c2cccnc2)n1` as the compound, how does the INHIBITION read?
**A.** 1.56%

**Q.** For `CC1c2ccsc2CCN1Cc1cc2c(cc1O)OCO2` (configuration not stated), which INHIBITION is on record?
**A.** 27.2%

**Q.** Which INHIBITION does the source give for `Cc1cc(Br)ccc1C(=O)NCCN1CCCCCC1` here?
**A.** 30.2%

**Q.** Which INHIBITION does the source give for `Cc1nc(CNCc2c(C)nn(C)c2N2CCOCC2)cs1` here?
**A.** 27.5%

**Q.** Which INHIBITION does the source give for `CC(C)N[C@@H]1CC[C@@H]1NC(=O)c1ccccc1OC(F)(F)C(F)F` here?
**A.** 54.4%

**Q.** How did the INHIBITION turn out when `Cc1ccc(C(=O)O)c(N2Cc3cnc(C(C)(C)C)nc3C2)n1` was run?
**A.** -21.3%

**Q.** With `c1coc(COCc2ncn3c2CN(Cc2cccs2)CCC3)c1` as the compound, how does the INHIBITION read?
**A.** -87%

**Q.** How did the INHIBITION turn out when `CN(C)CCNC(=O)CCC1CCN(C(=O)c2ccc(Cl)cc2O)CC1` was run?
**A.** -57.2%

**Q.** With `CC(C)CN1C(=O)C[C@@H]2[C@@H]1CCN2Cc1cccc(C#N)c1` as the compound, how does the INHIBITION read?
**A.** -105%

**Q.** With `Cn1c(=O)c2c(n3ncnc13)NC(=O)CC2c1ccc(F)cc1` (configuration not stated) as the compound, how does the INHIBITION read?
**A.** -53.6%

**Q.** Which INHIBITION does the source give for `Cc1cc(CN2CCCCC2Cn2cncn2)no1` (configuration not stated) here?
**A.** 57.3%
